The nature of assay [1]: Quantitative High-Throughput drug screen in 47 multiple myeloma cell lines against the NCATS MIPE library collection: Karpas620_DSMZ cell viability assay (AID 1918959). Note: nearly all actives have a fitted effect of over 30% in size. Summed up:
(§1)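 qHTS of the MIPE 4.0 collection: 500 myeloma cells/well, 48 h drug exposure at 37C in 5% CO2, then CellTiter-Glo for 5 min at room temperature before luminescence reading.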

The nature of assay [2]: Quantitative High-Throughput drug screen in 47 multiple myeloma cell lines against the NCATS MIPE library collection: KMM1_JCRB cell viability assay (AID 1918960). Note: nearly all actives have a fitted effect of over 30% in size. An outline of the steps: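 Viability screen: myeloma cells (500/well) incubated 48 h at 37 °C, humidified 5% CO2, with pinned library compounds; CellTiter-Glo added, luminescence read; DMSO wells set 100%, medium-only wells 0%.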

Assay [3] is described as follows: Quantitative High-Throughput drug screen in 47 multiple myeloma cell lines against the NCATS MIPE library collection: KHM11_PLB cell viability assay (AID 1918962). Note: nearly all actives have a fitted effect of over 35% in size. Summed up:
as §1

Assay [4] can be described thus: Quantitative High-Throughput drug screen in 47 multiple myeloma cell lines against the NCATS MIPE library collection: JIM1_ECACC cell viability assay (AID 1918964). Summed up:
(§2)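 Relative luminescence from CellTiter-Glo served as the viability signal, referenced to DMSO-treated (100%) and cell-free medium (0%) controls. Treatment lasted 48 hours at 37C with 500 cells per well.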

Assay [5] is described as follows: Quantitative High-Throughput drug screen in 47 multiple myeloma cell lines against the NCATS MIPE library collection: INA6_PLB cell viability assay (AID 1918965; note: nearly all actives have a fitted effect of over 55% in size). An outline of the steps: (§3)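 Luminescent ATP measurement with CellTiter-Glo gives viability, scaled between DMSO-only wells (100%) and media-only wells (0%). Cells, 500 per well, faced library compounds for 48 hours at 37C.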

Assay [6] can be described thus: Quantitative High-Throughput drug screen in 47 multiple myeloma cell lines against the NCATS MIPE library collection: H1112_PLB cell viability assay (AID 1918967; note: nearly all actives have a fitted effect of over 30% in size). Summed up:
as §2

The nature of assay [7]: Quantitative High-Throughput drug screen in 47 multiple myeloma cell lines against the NCATS MIPE library collection: KMS12PE_JCRB cell viability assay (AID 1918972). Note: nearly all actives have a fitted effect of over 30% in size. Summed up:
as §3

Assay [8] in a line: Quantitative High-Throughput drug screen in 47 multiple myeloma cell lines against the NCATS MIPE library collection: KMS20_JCRB cell viability assay (AID 1918973). Note: nearly all actives have a fitted effect of over 45% in size. An outline of the steps: as §2
Assay [9] can be described thus: Quantitative High-Throughput drug screen in 47 multiple myeloma cell lines against the NCATS MIPE library collection: KMS26_JCRB cell viability assay (AID 1918975). Note: nearly all actives have a fitted effect of over 45% in size. Summed up:
(§4)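 Steps: seed 500 cells per well; pin-transfer MIPE 4.0 library; incubate 48 h at 37C, 5% CO2, humidified; add CellTiter-Glo, 5 min room temperature; read luminescence.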

A short description of assay [10]: Quantitative High-Throughput drug screen in 47 multiple myeloma cell lines against the NCATS MIPE library collection: MMM1_PLB cell viability assay (AID 1918976). Note: nearly all actives have a fitted effect of over 35% in size. An outline of the steps:
(§5)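 qHTS format: cells plated (500/well), pin-dosed with MIPE 4.0 compounds, kept 48 h at 37 °C. Readout was CellTiter-Glo luminescence, median RLU.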

A short description of assay [11]: Quantitative High-Throughput drug screen in 47 multiple myeloma cell lines against the NCATS MIPE library collection: OCIMY1_PLB cell viability assay (AID 1918979). Note: nearly all actives have a fitted effect of over 35% in size. Summed up: as §5
A short description of assay [12]: Quantitative High-Throughput drug screen in 47 multiple myeloma cell lines against the NCATS MIPE library collection: JIM3_ECACC cell viability assay (AID 1918963; note: nearly all actives have a fitted effect of over 35% in size). Summed up: as §1
A short description of assay [13]: Quantitative High-Throughput drug screen in 47 multiple myeloma cell lines against the NCATS MIPE library collection: Karpas25_ECACC cell viability assay (AID 1918968; note: nearly all actives have a fitted effect of over 35% in size). Summed up:
as §2

A short description of assay [14]: Quantitative High-Throughput drug screen in 47 multiple myeloma cell lines against the NCATS MIPE library collection: KMS27_JCRB cell viability assay (AID 1918970). Note: nearly all actives have a fitted effect of over 30% in size. The settings on record: KMS27 myeloma cells, CellTiter-Glo ATP viability, 48 h; viability (% of DMSO): at 45.8 µM (top of the series). Summed up: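 Each line is seeded at 500 cells per well and treated with library compounds for 48 hours under 37 °C, 5% CO2. CellTiter-Glo is then added for 5 min at room temperature before median relative luminescence is recorded.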
A general note: ATP-based viability assays read luminescence as a measure of living cells.

Assay [15] is described as follows: Quantitative High-Throughput drug screen in 47 multiple myeloma cell lines against the NCATS MIPE library collection: KMS12BM_JCRB cell viability assay (AID 1918971). Note: nearly all actives have a fitted effect of over 35% in size. Summed up:
as §4

Assay [16] in a line: Quantitative High-Throughput drug screen in 47 multiple myeloma cell lines against the NCATS MIPE library collection: MOLP8_DSMZ cell viability assay (AID 1918977). Note: nearly all actives have a fitted effect of over 45% in size. An outline of the steps: as §5
Assay [17] is described as follows: Quantitative High-Throughput drug screen in 47 multiple myeloma cell lines against the NCATS MIPE library collection: NCIH929_DSMZ cell viability assay (AID 1918978). Note: nearly all actives have a fitted effect of over 35% in size. An outline of the steps: as §5
A short description of assay [18]: Quantitative High-Throughput drug screen in 47 multiple myeloma cell lines against the NCATS MIPE library collection: KMS21BM_JCRB cell viability assay (AID 1918974). The note with it: ATP luminescence, 48 h; viability: at 45.8 µM (top of the series). An outline of the steps: as §2
Assay [19] can be described thus: Quantitative High-Throughput drug screen in 47 multiple myeloma cell lines against the NCATS MIPE library collection: JJN3_DSMZ cell viability assay (AID 1918966; note: nearly all actives have a fitted effect of over 50% in size). An outline of the steps:
as §2

The structures appear in SMILES notation. Records with an inconclusive call do not appear. Calls of active or inactive are those of the source. Calls come from the whole dose curve; as a rule, active = well fitted curve in the direction sought with a large enough effect; inconclusive = small, poorly fitted or top-dose-only effect, or another doubt; inactive = no such curve, though single readings can be large; an effect the other way counts as inactive or inconclusive.

The source of these data is PubChem BioAssay (NCATS).
Potency is the fitted concentration of half-maximal effect.

Turning to `C[C@H](CCC(=O)O)[C@H]1CCC2C3C[C@H](O)[C@@H]4C[C@H](O)CC[C@]4(C)C3CC[C@@]21C` (stereo not given in full), the Potency entry in assay [1], in [2], in assay [3], in [4], in [5] and in assay [6] was “inactive” each time. Besides, the Potency entry in assay [7], in [8], in [9] and in assay [11] was “inactive” throughout. Further, the Potency in assay [10] was 0.833 µM (active).
Take `C[C@@H]1CC[C@@]2(OC1)OC1CC3C4CC=C5CC(O)CCC5(C)C4CCC3(C)C1[C@@H]2C` (stereo not given in full): the Potency result in assay [1], in [2], in assay [3], in assay [12], in [4] and in assay [6] was “inactive” throughout. The Potency result in assay [13], in assay [14], in [15], in assay [7], in [16] and in assay [17] was “inactive” in each case. Further, the Potency result in [11] is “inactive”.
Consider `CC[C@H]1OC(=O)[C@H](C)[C@@H](O[C@H]2C[C@@](C)(OC)[C@@H](O)[C@H](C)O2)[C@H](C)[C@@H](O[C@@H]2O[C@@H](C)C[C@H](N(C)C)[C@@H]2O)[C@](C)(O)C[C@@H](C)C(=O)[C@H](C)[C@@H](O)[C@]1(C)O`, for which the Potency result in [1], in [2], in [3], in assay [12], in [4] and in assay [6] was “inactive” throughout. Moreover, the Potency result in assay [14], in assay [7], in assay [18], in assay [9], in assay [16] and in [17] was “inactive” each time. Besides, the Potency result in assay [11] is “inactive”.
With `c1ccc(CNc2nc(NCc3ccccc3)c3ccccc3n2)cc1`, the Potency was 5.26 µM (active) in assay [1]; 4.69 µM (active) in [2]; 8.33 µM (active) in [3]; 8.33 µM (active) in assay [4]; 7.43 µM (active) in assay [5]; 11.8 µM (active) in assay [6]. For the same compound, the Potency in assay [13] was 5.9 µM (active); in [14], 5.9 µM (active); in assay [15] it was 29.6 µM (active); in assay [7], 5.9 µM (active); in assay [8] it was 8.33 µM (active); in assay [9], 26.4 µM (active). Further, the Potency in assay [10] was 16.6 µM (active); in [16] it was 18.7 µM (active); in [17], 8.33 µM (active).
Take `N#CC(=Cc1ccc(O)c(O)c1)C(=O)NCc1ccccc1`: the Potency entry in assay [1] and in [2] was “inactive” in each case. Also, the Potency in [3] was 9.35 µM (active); in assay [12], 8.33 µM (active); in [5] it was 16.6 µM (active); in assay [6], 7.43 µM (active); in [14] it was 0.833 µM (active); in [8] it was 8.33 µM (active). In assay [10], the Potency was 3.32 µM (active).
For `O=C(O)C=Cc1ccc(Cn2ccnc2)cc1`, the Potency result in assay [1], in [2], in assay [3], in assay [4], in assay [19] and in [6] was “inactive” each time. The Potency result in [13], in assay [15], in assay [7], in [9], in assay [16] and in assay [17] was “inactive” in each case.
As for `COc1cc(C(=O)NC2CCN(C)CC2)ccc1Nc1ncc2c(n1)N(C1CCCC1)CCC(=O)N2C(C)C`, the Potency in assay [1] is 23.5 µM (active); in assay [2], 16.6 µM (active); in assay [12] it was 20.9 µM (active); in assay [4], 5.9 µM (active); in assay [5], 3.72 µM (active); in assay [19] it was 8.33 µM (active). Besides, the Potency in assay [6] is 23.5 µM (active); in assay [13], 20.9 µM (active); in assay [14], 5.9 µM (active); in assay [7], 13.2 µM (active); in [8], 16.6 µM (active); in assay [18], 3.72 µM (active). Also, the Potency in assay [17] is 10.5 µM (active).
For `O=[N+]([O-])c1cn2c(n1)OC[C@@H](OCc1ccc(OC(F)(F)F)cc1)C2`, the Potency entry in assay [1], in [2], in assay [3], in assay [12], in [4] and in assay [13] was “inactive” in each case. Moreover, the Potency result in assay [7], in [9], in [16], in assay [17] and in assay [11] was “inactive” throughout. Moreover, the Potency in assay [10] is 8.33 µM (active).
On to `CN(C)CC[C@H](c1ccc(Cl)cc1)c1ccccn1`, for which the Potency result in [1], in assay [2], in assay [3], in assay [12], in assay [5] and in [19] was “inactive” throughout. Besides, the Potency result in assay [6], in assay [13] and in [9] was “inactive” in each case.
As for `CC[C@H](CC[C@@H](C)[C@H]1CC[C@H]2[C@@H]3CC=C4C[C@@H](O)CC[C@]4(C)[C@@H]3CC[C@]12C)C(C)C`, the Potency result in [1], in assay [2], in [3], in assay [12], in assay [6] and in assay [13] was “inactive” in each case. For the same compound, the Potency entry in assay [15], in assay [8], in assay [18], in assay [9], in assay [16] and in assay [17] was “inactive” each time. Further, the Potency entry in [11] was “inactive”.
As to `CC(=O)SCC(Cc1ccccc1)C(=O)NCC(=O)OCc1ccccc1` (stereo not given), the Potency in assay [1] was 1.66 µM (active); in assay [2], 3.32 µM (active); in assay [3] it was 7.43 µM (active); in assay [4], 2.96 µM (active); in assay [5], 0.935 µM (active); in [19], 5.9 µM (active). The Potency was 1.66 µM (active) in assay [6]; 0.662 µM (active) in assay [14]; 2.35 µM (active) in assay [15]; 1.66 µM (active) in assay [7]; 2.35 µM (active) in assay [8]; 18.7 µM (active) in assay [9]. The results for the Potency in assay [10] and in [17] were 7.43 µM (active) and 1.05 µM (active), respectively.
As for `CO[C@@H]1[C@@H](O)[C@H](O)[C@@H](n2c3c(Cl)cccc3c3c4c(c5c6cccc(Cl)c6[nH]c5c32)C(=O)NC4=O)O[C@@H]1CO`, the Potency was 1.48 µM (active) in [1]; 0.264 µM (active) in [2]; 1.18 µM (active) in [3]; 0.526 µM (active) in [4]; 0.187 µM (active) in [5]; 9.35 µM (active) in [19]. Further, the Potency in assay [6] is 0.418 µM (active); in [13], 0.59 µM (active); in [14], 0.118 µM (active); in assay [15] it was 0.469 µM (active); in [7] it was 0.743 µM (active); in [9] it was 2.64 µM (active). Besides, the Potency in assay [10] was 5.9 µM (active); in assay [16], 2.35 µM (active); in assay [17], 0.833 µM (active); in assay [11], 2.35 µM (active).
